# Source: PubChem (Broad Institute)
# aSyn 5UTR inh: 5' untranslated region of α-synuclein, MLPCN primary screen; inhibition, % (tested at 7.5 µM); 0.82% of 300,000 active; alpha-synuclein 5'UTR reporter, inhibitor activity; in the data active = inhibition above about 60%;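 also: H4 neuroglioblastoma cells stably carrying SNCA 5'UTR luciferase fusion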
# PAX8 inh HTS: PAX8 transcriptional activity inhibition. inhibition, % at 12.6 µM. 1.2% of 360,000 active. AID 652154. RMG-I TPO-luciferase reporter, SteadyGlo, 24 h;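 active = mean replicate inhibition at least 60% with every replicate also reaching 60%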;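 also: luciferase light reporting Pax8 driven TPO promoter activity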
# LMP1 NFkB inh: Epstein-Barr LMP1 NF-kappaB reporter inhibition. inhibition, % at 12.5 µM. 0.69% of 350,000 active. LMP1-induced NF-kappaB luciferase reporter cells, luminescence; in the data active = inhibition above about 41%
# Shn3 inh set2: reduces Shn3 3'UTR luciferase signal in osteoblasts | Clone20 osteoblast Shn3 3'UTR firefly luciferase, 24 h | inhibition, % at 12.5 µM | 0.52% of 360,000 active;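 active = mean inhibition of at least 75% with every replicate also reaching 75%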
# MITF TRPM1 inh: MITF TRPM1 promoter inhibition in SK-MEL-5 cells; SK-MEL-5 TRPM1 promoter luciferase, 24 h; inhibition, % at 12.5 µM; 0.83% of 330,000 active; AID 488899;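 active = mean inhibition across replicates of 60% or more, whatever share of single replicates reaches that level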
# Numbers stand for hits; . = inactive; ? = inconclusive; / = not tested or not shown; ! = not active in a repeat. Sampled rows, rich in hits. Any-hit rate of the full collection: about 2.1%.
SMILES,aSyn 5UTR inh,PAX8 inh HTS,LMP1 NFkB inh,Shn3 inh set2,MITF TRPM1 inh
CCc1nnc(NC(=O)CCS(=O)(=O)c2ccccc2)s1,.,.,.,.,.
C[C@@H]1CN([C@@H](C)CO)C(=O)c2cc(NC(=O)Nc3ccc(F)cc3)ccc2O[C@@H](C)CCCCO[C@H]1CN(C)Cc1ccc(Cl)c(Cl)c1,/,72,/,/,/
C[C@H]1CCCCO[C@H](CN(C)S(=O)(=O)c2ccc(Cl)cc2)[C@@H](C)CN([C@@H](C)CO)C(=O)c2cc(NC(=O)Cc3ccccc3)ccc2O1,/,.,/,/,/
Cc1ccc(S(=O)(=O)N(C)C[C@H]2Oc3cc(C#Cc4ccncc4)ccc3S(=O)(=O)N([C@@H](C)CO)C[C@H]2C)cc1,/,104,/,/,/
CN(C)c1ccc2c(c1)[C@@H]1C[C@@H](CC(=O)NCc3ccc(Oc4ccccc4)cc3)O[C@@H](CO)[C@@H]1O2,/,85.5,/,/,/
Cc1nc(C)c(C(=O)Nc2cccc(F)c2)s1,.,.,.,.,.
CCCc1cc(N2CCCC2)n2nc(C)c(-c3ccccc3)c2n1,.,.,.,.,.
COc1cccc(C(=O)Nc2nc3ccccc3[nH]2)c1,62.6,/,?,.,.
CN(C)CCNc1nc2sc3c(c2c(=O)n1CCc1ccccc1)CCCCC3,.,.,.,.,90
O=[N+]([O-])c1c(NCCCO)cc(Sc2ccc(Cl)cc2)c2nonc12,.,.,48,94,92
COc1ccc(Nc2nc(N)c([N+](=O)[O-])c(NCCO)n2)cc1,.,.,/,.,/
CCc1nnc(NC(=O)CCS(=O)(=O)c2ccc(C)cc2)s1,.,64,.,.,.
C=CCn1c(COc2ccc(Cl)cc2)nnc1SCC(=O)Nc1ccc(S(N)(=O)=O)cc1,.,63.6,.,.,.
Cc1cccc(C)c1NC(=O)C(C1CC1)n1c(=O)c(-c2ccco2)nc2ccccc21 (configuration not stated),/,.,/,/,/
C[C@@H]1CCCCO[C@@H](CN(C)Cc2ccc(Cl)c(Cl)c2)[C@@H](C)CN([C@H](C)CO)C(=O)c2cc(NC(=O)Nc3ccc(F)cc3)ccc2O1,/,.,/,/,/
Cc1noc(C)c1NC(=O)NCC[C@@H]1CC[C@H](NC(=O)c2ccccc2)[C@@H](CO)O1,/,.,/,/,/
CO[C@H]1CN(C)C(=O)c2cc(NC(=O)c3ccc(-c4ccccc4)cc3)ccc2OC[C@H](C)NC[C@@H]1C,/,.,/,/,/
C[C@@H]1CCCCO[C@H](CN(C)S(=O)(=O)c2ccc(Cl)cc2)[C@H](C)CN([C@H](C)CO)C(=O)c2cc(NS(=O)(=O)c3ccc(F)cc3)ccc2O1,/,.,/,/,/
CCOc1ccc(C(=O)C(CN2CCOCC2)c2ccccc2)cc1 (configuration not stated),.,96.8,.,.,.
Cc1cccc(C(=O)Nc2sc(-c3ccccc3)cc2C(=O)O)c1,.,.,.,.,.
O=C(CCCCC(=O)Sc1ccccc1)Sc1ccccc1,/,.,.,.,.
COc1nc(N/N=C/c2ccc(-c3cccc([N+](=O)[O-])c3)o2)nc(N2CCOCC2)n1,.,/,/,/,/
S=C(N/N=C/c1ccc2ncccc2c1)Nc1ccccc1,108,.,.,.,.
O=C(/C=C\Nc1ccc2c(c1)OCO2)c1ccccn1,117.6,/,71.7,.,75.3
Cc1cc(C(=O)N/N=C/c2ccc([N+](=O)[O-])s2)n[nH]1,79,.,.,/,70
SMILES,aSyn 5UTR inh,PAX8 inh HTS,LMP1 NFkB inh,Shn3 inh set2,MITF TRPM1 inh
Nc1ccn([C@@H]2O[C@H](CO)[C@@H](O)[C@@H]2O)c(=O)n1,81.1,.,53.1,.,.
C[C@@H]1CN([C@@H](C)CO)C(=O)c2cc(NC(=O)Nc3ccc(C(F)(F)F)cc3)ccc2O[C@H]1CN(C)Cc1ccc(C(F)(F)F)cc1,/,70,/,/,/
O=C(COc1ccc2c(c1)C(=O)CC1(CCCCC1)O2)NCc1ccccn1,.,/,.,.,.
CN1c2ccc(-c3ccc(C#N)cc3)cc2[C@@H]2[C@@H](CCN2C(=O)NC2CCCCC2)[C@H]1CO,/,.,/,/,/
COC(=O)C1=C(C)NC(C)=C([N+](=O)[O-])C1c1ccccc1C(F)(F)F (configuration not stated),.,.,55!,93!,.
COC(CNC(=O)c1ccc2c3c(onc13)-c1ccccc1C2=O)OC,.,.,.,/,80.0
OC[C@@H]1CN(Cc2ccccc2)C[C@H](n2cnc3c(NCc4ccc(F)cc4)ncnc32)O1,/,.,/,.,/
Cc1[nH]n(-c2ccccc2)c(=O)c1N=Nc1ccccc1O,?,65.5,.,85.0,.
COCOCCn1cc(CN2CCS(=O)(=O)N(Cc3ccc(-c4ccc(Cl)c(Cl)c4)cc3)C(C(C)C)C2=O)nn1 (configuration not stated),/,.,.,90.8,/
C=CC[C@@H](CC(=O)N[C@H](CO)Cc1ccccc1)C(=O)N[C@H](COC(=O)[C@@H](CC=C)Cc1ccc(F)cc1)Cc1c[nH]c2ccccc12,/,87.7,.,.,.
CN(C)c1ccc(/C=C/c2nc3ccccc3s2)cc1,81.1,/,.,.,77.1
CC(=O)c1ccc(NC(=O)c2cnn3ccccc23)cc1,79,.,.,.,/
C[C@@H]1CCCCO[C@@H](CN(C)Cc2ccc(C(F)(F)F)cc2)[C@H](C)CN([C@H](C)CO)C(=O)c2cc(NC(=O)Nc3ccc(C(F)(F)F)cc3)ccc2O1,/,69,/,/,/
Cc1ccccc1S(=O)(=O)N1C[C@@H](O)COC[C@@H]2O[C@H](CC(=O)N3CCC(Cc4ccccc4)CC3)CC[C@H]21,/,.,/,/,/
C[C@@H]1CCCCO[C@@H](CN(C)C(=O)Nc2ccc(C(F)(F)F)cc2)[C@@H](C)CN([C@H](C)CO)C(=O)c2cc(NS(=O)(=O)c3ccc(F)cc3)ccc2O1,/,66,/,/,/
